# Bioassay records from PubChem BioAssay.
# The full list was thinned out, with hits kept by preference.
# Algae TAG accum = inducers of TAG accumulation in Chlamydomonas, primary screen, qHTS, Chlamydomonas reinhardtii | Nile Red fluorescence, 72 h | calls only at 10 µM (by protocol) | 0.84% of 44,000 active | AID 1159537, 2015; call rule not given here;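 further: hits raise Nile Red signal meaning more stored TAG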
# * = called active by the depositor; i = inactive; + = active, no number.
SMILES,Algae TAG accum
O=C(Cc1ccc(F)cc1)NCc1ccc(Cl)cc1,i
CC(C)c1ccccc1NS(=O)(=O)c1ccccc1[N+](=O)[O-],i
COc1cccc(NC(=O)C2CC(=O)NC(Nc3nc4ccccc4s3)=N2)c1 (configuration not stated),i
CC(=O)Nc1ccc(S(=O)(=O)Nc2ccc(F)c(Cl)c2)cc1,i
O=C(COc1ccc([N+](=O)[O-])cc1)N1CCOCC1,i
Cc1cc(NCc2ccccc2)nc(N2CCOCC2)n1,+
COc1ccc(N2CCN(C(=O)C3COc4ccccc4O3)CC2)cc1 (configuration not stated),i
COc1ccc(-n2c(-c3ccccc3)cn3c4c(=O)n(C)c(=O)n(C)c4nc23)cc1,i
COc1ccc(Cl)cc1NC(=O)C(C)(C)Oc1ccc(Cl)cc1,i
COc1ccc(OC)c(CN2CCN(Cc3cc(OC)c(OC)c(OC)c3)CC2)c1,i
CCN(Cc1ccccc1)C(=O)C1CCN(CC2CC=CCC2)CC1 (configuration not stated),i
COc1cccc(NC(=O)c2cc(I)ccc2Cl)c1,i
C=CCNC(=O)C1CCN(S(=O)(=O)c2ccc(OC)cc2)CC1,i
Cc1ccc(C(C)C)cc1OCCCCN1CCOCC1,+
C1=CCC(CN2CCN(C3CCCC3)CC2)CC1 (configuration not stated),i
OC(COc1ccc(OCC(O)CN2CCCC2)cc1)CN1CCCC1 (configuration not stated),i
COc1ccccc1N1CCN(C2CCN(Cc3cccc(F)c3)CC2)CC1,+
CN1CCN(CCCOc2ccc(C(C)(C)c3ccccc3)cc2)CC1,i
CC(C)(C)c1ccc(OCCCCN2CCOCC2)cc1,+
Cc1ccc(OCCCC(=O)Nc2ccc(C)cc2C)cc1,i
Cc1ccc(OCCCCn2ccnc2)c(Br)c1,i
COc1ccc(CN2CCN(Cc3ccccc3)CC2)c(OC)c1OC,+
O=[N+]([O-])c1ccc(OCCCN2CCCC2)cc1,i
CCOCCSC1=C(C#N)C(c2cccc([N+](=O)[O-])c2)C(C(C)=O)=C(C)N1 (configuration not stated),i
COc1cc([N+](=O)[O-])ccc1NC(=O)c1c(F)c(F)c(F)c(F)c1F,+
SMILES,Algae TAG accum
O=C(CN(c1cccc([N+](=O)[O-])c1)S(=O)(=O)c1ccccc1)N1CCc2ccccc2C1,i
CC(=O)c1cccc(NC(=O)c2c(-c3ccccc3)noc2C)c1,i
CCc1ccccc1NS(=O)(=O)c1cc([N+](=O)[O-])ccc1C,i
CCCc1sc(NC(=O)c2cc(OC)c(OC)c(OC)c2)nc1-c1ccc(OC)c(OC)c1,i
COc1cc([N+](=O)[O-])c(C)cc1NC(C)=O,i
COc1cc(C(=O)Nc2ccc3nn(-c4ccc(C)cc4)nc3c2)cc(OC)c1OC,i
COCCNS(=O)(=O)c1ccc2c(c1)OCCO2,i
Oc1ccc(Br)cc1CN1CCN(C2CC3CCC2C3)CC1 (configuration not stated),i
CC(CCN1CCCN(C)CC1)c1ccccc1 (configuration not stated),i
OCCN1CCN(C/C=C/c2ccccc2)CC1,i
CCN1C(=O)C2C3c4ccccc4C(C(=O)O)(c4ccccc43)C2C1=O (configuration not stated),i
c1ccc(CN2CCC(N3CCN(Cc4ccco4)CC3)CC2)cc1,i
Cc1cccc(N2CCN(C(=O)C3CCN(CC4CCCCC4)CC3)CC2)c1C,+
O=C(CN(c1cccc([N+](=O)[O-])c1)S(=O)(=O)c1ccccc1)N[C@@H]1C[C@H]2CC[C@@H]1C2,i
CCc1ccccc1NC(=O)CN(C1CCCCC1)S(=O)(=O)c1ccccc1,i
CCC(C(=O)Nc1ccc(C)cc1C)c1ccccc1 (configuration not stated),i
CC(=O)N1CCN(c2cc(N3CCN(C)CC3)c(F)cc2[N+](=O)[O-])CC1,i
Cc1ccc(OCCCCN2CCCC2)c(Br)c1,+
CN1CCN(CCC(=O)Nc2ccccc2)CC1,i
CN1CCN(c2ccc(C(=O)c3ccc(Cl)cc3)cc2[N+](=O)[O-])CC1,i
COc1cc(OC)c(OC)cc1CN1CCC(N2CCN(c3ccccc3OC)CC2)CC1,i
O=C(Nc1ccccc1Cl)c1cccc(Cl)c1Cl,i
Cc1ccccc1OCCCCN1CCCCC1,i
CCN(CC)CC#Cc1ccc(C#CCN(CC)CC)cc1,+
Cc1ccc(N2CCN(C3C4CC5CC(C4)CC3C5)CC2)cc1 (configuration not stated),i
SMILES,Algae TAG accum
COc1ccccc1C(=O)N1CCN(C(=O)C(c2ccccc2)c2ccccc2)CC1,+
O=C(C1CCN(CC2CCCCC2)CC1)N1CCN(c2ccccc2F)CC1,+
COc1cc(C(=O)Nc2cccc(F)c2)cc(OC)c1OC,i
O=C(CCCOc1ccccc1)NC1CCCCCC1,i
CCOc1ccccc1OCCCN1CCCC(C)C1 (configuration not stated),i
O=C(O)C1CC1(c1ccc(Cl)cc1)c1ccc(Cl)cc1 (configuration not stated),i
Cc1ccccc1OCCOCCN1CCN(C)CC1,i
Clc1ccc(N2CCN(Cc3cccs3)CC2)cc1,i
N#CC1=C(N)OC2=C(C(=O)CCC2)C1c1cccc(Oc2ccc(Cl)cc2)c1 (configuration not stated),i
O=C(N/C(=C/c1cccs1)C(=O)N1CCCCC1)c1cccs1,i
CC(C)Oc1ccc(C(=O)Nc2ccccc2C(N)=O)cc1,i
O=C(Nc1c(F)c(F)c(F)c(F)c1F)c1cccc([N+](=O)[O-])c1,i
OC(CN1CCNCC1)Cn1c2ccccc2c2cc(Br)ccc21 (configuration not stated),i
COc1ccc(N2CCN(C3CC(=O)N(c4cccc(C)c4)C3=O)CC2)cc1 (configuration not stated),i
CCS(=O)(=O)c1ccc(O)c(NC(=O)COc2cccc(C)c2)c1,i
CCN(CC)Cc1c(-c2ccccc2)c2cc([N+](=O)[O-])ccc2n1C,i
CCCC(C)C(=O)Nc1ccc(OCC)cc1 (configuration not stated),i
CC(C)(Oc1ccc(Cl)cc1)C(=O)N1CCN(c2ccccn2)CC1,i
COc1ccc(OCCCN2CCCCC2)cc1,+
CCN1CCN(C(=O)c2ccc(C(C)(C)C)cc2)CC1,+
Cc1ccc(NC(=O)c2ccc(C)c(Cl)c2)c([N+](=O)[O-])c1,i
C/C=C(\C)CN1CCN(C/C=C/c2ccccc2)CC1,+
COc1ccccc1N1CCN(C2CCN(Cc3ccc(Br)cc3)CC2)CC1,i
COc1cc(C)ccc1OCCOc1ccccc1F,i
CC(C)(Oc1ccc(Cl)cc1)C(=O)N1CCc2ccccc21,i
SMILES,Algae TAG accum
c1cc2c(cc1CNC1CCCC1)OCO2,+
CC1CN(CCOCCOc2ccccc2)CC(C)O1 (configuration not stated),i
O=C(NC1CCCC1)c1ccccc1Br,i
Nc1nnc(CCCCn2c(-c3nonc3N)nc3ccccc32)s1,i
CC1CCC(N2CCN(Cc3ccccc3)CC2)CC1 (configuration not stated),+
CN=C1NC(=O)CC(C(=O)Nc2ccc(Cl)c(Cl)c2)S1 (configuration not stated),i
CCCC(=O)Nc1cccc(NC(=O)c2cccc(Cl)c2Cl)c1,i
O=[N+]([O-])c1ccccc1S(=O)(=O)N1CCN(C2CCN(Cc3ccccc3)CC2)CC1,+
c1cc2c(cc1CNC1CCCCC1)OCO2,i
c1cc(-c2nc(C3CCCCC3)no2)ccn1,i
